High-throughput results from PubChem.
NPSR antag: blocks cAMP signaling of the human neuropeptide S receptor; Potency, µM (highest dose often 38.3 µM), inactives show at the top dose activity change, negative = inhibition, actives largely listed as inhibitors; 220,000 tested, 1% active; Q6W5P4; CHO-NPSR cells, cAMP TR-FRET, antagonist mode; active = well fitted curve in the direction sought with a large enough effect; inconclusive = small, poorly fitted or top-dose-only effect, or another doubt; inactive = no such curve, though single readings can be large; an effect the other way counts as inactive or inconclusive; note: potency is the fitted concentration of half-maximal effect; nearly all actives have a fitted effect of over 50% in size
FBPA coupling cs: coupling enzyme interference in Giardia aldolase counter-screen | coupling enzyme system counterscreen, AmpLite Red fluorescence | activity change, negative = inhibition, % at 58.2 µM, hits read low | 290,000 tested, 0.67% active; in the data active = activity change below about -30%
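Counterscreen lacking aldolase: glyceraldehyde-3-phosphate coupling-enzyme reagent preincubated 10 min at RT with compound (at 57.5 uM final), then substrate/coupling system with AmpLite Red added; fluorescence read at 525/598 nm after 20 min RT.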
Sfp PPTase inh: blocks B. subtilis Sfp PPTase activity; Q9F4F7; Biochemical Sfp PPTase activity, qHTS; Potency, µM, for the others: largest response in the series, negative = inhibition, usual class: inhibitors; 310,000 tested, 3.5% active; active = well fitted curve in the direction sought with a large enough effect; inconclusive = small, poorly fitted or top-dose-only effect, or another doubt; inactive = no such curve, though single readings can be large; an effect the other way counts as inactive or inconclusive;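 note: the enzyme is Sfp with the accession as filed and its product quenches rhodamine fluorescence; potency is the fitted concentration of half-maximal effect; 0% = enzyme reaction without inhibitor and -100% = no enzyme wells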
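Fluorescence-quenching assay: 15 nM Sfp-PPTase preincubated 15 min at room temperature with compound, then 5 uM rhodamine-CoA and 12.5 uM BHQ-2-labelled YbbR peptide added. Fluorescence (ex 525/em 598 nm) read at start and after 30 min; difference gives rate.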
ALDH1A1 inh: blocks purified human ALDH1A1 activity; 220,000 tested, 7.3% active; Potency, µM (titrated, usually from 75.3 µM), for inactives: at the highest dose activity, negative = inhibition, actives largely listed as inhibitors; Purified ALDH1A1, NADH fluorescence, propionaldehyde substrate;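 note: potency is the fitted concentration of half-maximal effect; plate controls were no enzyme wells and a reference inhibitor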
Target sequence (P00352 whole entry, looked up): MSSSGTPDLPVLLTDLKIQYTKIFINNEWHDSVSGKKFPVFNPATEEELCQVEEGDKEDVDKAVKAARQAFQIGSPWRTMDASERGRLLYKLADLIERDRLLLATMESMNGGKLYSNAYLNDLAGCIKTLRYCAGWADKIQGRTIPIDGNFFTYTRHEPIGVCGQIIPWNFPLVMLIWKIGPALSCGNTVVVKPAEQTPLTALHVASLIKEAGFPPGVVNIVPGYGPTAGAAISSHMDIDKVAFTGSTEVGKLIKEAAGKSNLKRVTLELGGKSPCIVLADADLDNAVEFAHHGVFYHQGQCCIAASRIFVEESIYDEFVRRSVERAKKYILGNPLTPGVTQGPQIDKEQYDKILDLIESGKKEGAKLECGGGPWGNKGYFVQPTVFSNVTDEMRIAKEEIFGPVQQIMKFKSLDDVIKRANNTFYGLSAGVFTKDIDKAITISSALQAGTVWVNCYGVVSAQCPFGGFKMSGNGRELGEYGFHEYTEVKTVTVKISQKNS
RGS12 GoLoco inh: blocks human Gai1 binding to RGS12 GoLoco peptide, red readout. P63096. Gai1:RGS12 GoLoco peptide FP, rhodamine, 10 min. Potency, µM (series often up to 61.6 µM), for inactives: top-dose activity, negative = inhibition, actives largely listed as inhibitors. 230,000 tested, 0.44% active. AID 880; active = well fitted inhibition curve with a large enough effect, not every such curve was filed as active; inactive = no such curve, though single readings can be large or run the other way; note: potency is the fitted concentration of half-maximal effect; nearly all actives have a fitted effect of over 30% in size
KDM4E inh: JMJD2E (human) inhibition; B2RXH2; JMJD2E catalytic domain, FDH-coupled NADH fluorescence (FDH is formaldehyde dehydrogenase); Potency, µM (doses to about 57.1 µM), for inactives: top-dose activity change, negative = inhibition, actives largely listed as inhibitors; 230,000 tested, 1.6% active;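 note: potency is the fitted concentration of half-maximal effect; 0% = wells with enzyme and -100% = buffer wells without enzyme; nearly all actives have a fitted effect of over 50% in size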
* hit, by the source's call; ? = inconclusive; . = not tested or not shown; ! = not active in a repeat; [ ] = another dose, or the depositor's remark. Sampled rows, rich in hits. Any-hit rate of the full collection: about 8.5%. Unless noted, calls come from the whole dose curve; as a rule, active = well fitted inhibition curve with a large enough effect (not every such curve was filed as active); inconclusive = small, poorly fitted or top-dose-only effect, or another doubt; inactive = no such curve, though single readings can be large or run the other way. Unless noted, % is set by controls: 0 for no effect and ±100 for the full control effect.

SMILES	NPSR antag	FBPA coupling cs	Sfp PPTase inh	ALDH1A1 inh	RGS12 GoLoco inh	KDM4E inh
COC(=O)c1ccc(C(=S)N2CCCCC2)cc1	4%	-1	14%	-6%	-4%	10%
O=C1C(Cl)=C(Nc2ccccc2O)C(=O)N1CCc1ccccc1	-15%	0	11µM*	4µM*	20%	-2%
Cc1ccc2c(c1)-c1c(ssc1=S)C(C)(C)N2C(=O)CSc1nncn1C	-7%[46.1 µM]	5	?	?	1%	0%
O=C(N/N=C/c1c(O)ccc2ccccc12)c1cccc(C(F)(F)F)c1	-10%	-1	12%	-14%	30%	25µM*
COCCCN(C(=S)Nc1cc(C)cc(C)c1)C(C)c1ccncc1 (stereo unspecified)	-7%	0	1%	15%	-2%	-4%
COc1ccc(C(=S)N2CCOCC2)cc1OS(=O)(=O)c1ccccc1[N+](=O)[O-]	-5%	1	-29%	11µM*	2%	-4%
CCOc1cc(/C=N/Nc2ncnc(Cl)c2N)ccc1O	-19%	0	-76%	5%	9%	-15%
CCc1cc(=O)oc2cc(C)c(CN3CCCCC3)c(O)c12	8%[46.1 µM]	0	-18%	?	25%	?
CC1Cc2ccccc2N1C(=O)CCNS(=O)(=O)c1ccc2c(c1)CCC(=O)N2 (stereo unspecified)	-2%[46.1 µM]	-1	11%	16µM*	26%	0%
COc1ccc(-c2cn3c(C)c(C(=O)Nc4cc(NC(C)=O)ccc4OC)sc3n2)cc1	?	1	79µM*	?	-8%	-2%
N#Cc1ncc(Cc2ccccc2)nc1C#N	.	-2	0%	.	.	.
COc1ccccc1C(OC(=O)c1cccs1)C(=O)NCc1ccco1 (stereo unspecified)	-12%[7.67 µM]	1	50µM*	25µM*	4%	-8%
COC(=O)Cn1cc(/C=N/NC(=O)c2ccc(C#N)cc2F)c2ccccc21	-3%[46.1 µM]	2	9%	3%	-6%	2%
COc1ccc(NC(=O)/C(=C\c2ccc3c(c2)OCO3)NC(C)=O)cc1	10%	3	-12%	-4%	8%	5%
CC#C[C@]1(O)CC[C@H]2[C@@H]3CCC4=CC(=O)CCC4=C3[C@H](c3ccc(N(C)C)cc3)C[C@@]21C	.	1	-8%	-1%	-17%	4%
CCOc1cc2c(C#N)c(N3CCCCC3)nc(N)c2c(N)n1	-16%[46.1 µM]	-48*	?	?	39%	?
CC1=CC(=O)OC1Cc1ccc2ccccc2n1 (stereo unspecified)	.	0	-28%	?	-6%	?
COc1ccc(NC(=O)c2ccc(Cc3ccc(C)cc3)o2)cc1	-8%	-2	-4%	25µM*	23%	4%
O=C(COC(=O)c1cccc([N+](=O)[O-])c1)c1ccc(OCc2ccccc2)cc1	3%	0	7%	14µM*	-1%	6%
CC1O[C@@H](O[C@@H]2C(O)C[C@H](O[C@@H]3C(O)C[C@@H](OC4CC[C@@]5(C)C6CC(O)[C@@]7(C)C(C8=CC(=O)OC8)CC[C@@]7(O)C6CC[C@@H]5C4)OC3C)OC2C)CC(O)[C@H]1O (stereo partly specified)	.	1	6%	8%	-2%	2%
CN1CCN(c2ccccc2NC(=O)c2ccc(N3CCOCC3)c([N+](=O)[O-])c2)CC1	.	1	-7%	.	.	.
CCOC(=O)c1nn(-c2ccc(F)cc2)c2c1CC/C2=C/c1ccccc1	-7%	2	0%	?	-6%	?
O=C(NCc1ccco1)C1CCN(C(=O)c2cc3sccc3n2Cc2ccc(F)cc2)CC1	?	-3	?	4.5µM*	85%	4%
COC(=O)c1ccc2c(=O)n(Cc3ccco3)c(SCC(=O)Nc3ccc(C)c(Cl)c3)nc2c1	-4%[46.1 µM]	2	2%	?	0%	-16%
O=C(O)c1c[nH]c2cc(OCc3ccccc3)ccc2c1=O	.	.	.	?	1%[14.2 µM]	.
SMILES	NPSR antag	FBPA coupling cs	Sfp PPTase inh	ALDH1A1 inh	RGS12 GoLoco inh	KDM4E inh
COc1ccc2c(c1)CCc1c(C(=O)NCc3ccc(F)cc3)noc1-2	-19%[46.1 µM]	-1	-7%	1%	-2%	-1%
CCCNc1nc(C)cc(-c2cc(-c3ccc(Cl)cc3)on2)n1	16%	3	5%	.	-2%	-25%
CC(C)CC(=O)Nc1nc(=S)ss1	1%[46.1 µM]	4	16µM*	3.5µM*	-6%	-12%
COc1ccccc1N1CCN(c2ccc3ccccc3n2)CC1	.	-1	-32%	.	.	.
CCc1ccc(OCC(=O)NC(=S)Nc2cccc(CO)c2)c(Br)c1	-14%[46.1 µM]	1	25µM*	-10%	12%	2%
COc1ccccc1CNc1nc(-c2ccc(N(C)C)cc2)nc2ccccc12	.	-32*	16µM*	?	-37%	?
COc1cc(C(=S)N2CCOCC2)cc(OC)c1OC	13%	2	50µM*!	.	1%	9%
O=C(CSc1ccccn1)N/N=C/c1cc([N+](=O)[O-])ccc1O	-1%	10	17%	.	-1%	13µM*
CC1CN(C(=O)CCS(=O)(=O)c2ccccc2)CC(C)O1 (stereo unspecified)	.	-4	15%	.	.	.
O=C(Nc1nc2c(cc3c4c(cccc42)CC3)s1)c1ccccc1Cl	-34%	-5	-1%	?	-3%	?
Cc1cccc(-c2nnc(SCC(=O)N3c4ccccc4CCc4ccccc43)n2C)c1	-27%	5	8%	11µM*	-5%	-5%
CCCN(CCC)C(=O)c1ccc2c(=O)n(Cc3ccco3)c(=S)[nH]c2c1	-42%	0	13µM*	25µM*	19%	-23%
OCCC1CN(Cc2c(O)ccc3ccccc23)CCN1CCc1ccccc1 (stereo unspecified)	-2%	-38*	2%	11µM*	-2%	?
NC(=O)c1ccc(NC(=O)c2cccc3c2OCCCO3)cc1	-14%	-2	19%	5%	7%	3%
COc1ccc2c(c1)-c1c(sn(-c3ccccc3)c1=S)C(C)(C)N2	-35%	-4	-5%	6%	8%	-4%
O=C(Cc1ccccc1)NNC(=S)Nc1ccccc1	7%	1	14%	4%	13%	4%
C/C(CC(=O)Nc1ccccc1Cl)=N\NC(=O)C(=O)NCCO	18%	0	-9%	10µM*	-8%	26%
COc1cc(N/N=C/c2ccc(N(C)C)cc2)ncn1	-1%	2	2%	?	19%	?
O=C(O)CCNc1cc2ccccc2cc1C(=O)O	-3%[46.1 µM]	-30*	?	?	-40%	?
C=CCn1c(SCC(=O)N(C)c2c(N)n(Cc3ccccc3)c(=O)[nH]c2=O)nnc1-c1ccccc1OC	.	0	11%	.	.	.
Cc1ccc(-c2cc(-c3ccco3)c3c(N)c(C(=O)NN)oc3n2)cc1	26%	-2	?	.	29%	3.2µM*
CN(C)CCCN1C(=O)c2cccc3c(Br)ccc(c23)C1=O	-29%	2	-18%	22µM*	-9%	?
CCOC(=O)C1=C(c2ccccc2)NC(=S)NC1c1ccc(C)c([N+](=O)[O-])c1 (stereo unspecified)	-55%	-14	11%	0.25µM*	2%	-5%
